# Measured values from PubChem BioAssay.
# The source made the active and inactive calls. Unless noted, no rule for the calls is given here.
# Columns and labels:
# [1] = tested on: XIP peptide (Xip251-270) binding; experiment: XIP fragment 251-270 binding compounds – biochemical, small-molecule microarray, fluorescence 635/667 nm, 0.1 µg/mL protein, primary screen (AID 1182); conditions: fluorescent protein binding, 635 nm, higher = more signal, called active from +8 up or from −8 down
# [2] = tested on: XIP peptide (Xip251-270); experiment: compounds binding XIP fragment 251-270 – biochemical, small-molecule microarray, fluorescence 635/667 nm, 0.5 µg/mL protein, primary screen (AID 1183); conditions: fluorescence 635 nm, higher = more signal
# [3] = blood-stage malaria parasite viability loss – strain 3D7, DAPI fluorescence, 100 nL, primary screen (AID 1184);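 also: parasites grown inside human red blood cells in medium with human serum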; conditions: P. falciparum 3D7 growth, 3 d, higher = more signal
# [4] = biological target: Homeobox protein Hox-A13 (Mus musculus) (UniProt Q62424); experiment: disruptors of Hoxa13 oligonucleotide interaction – biochemical, fluorescence polarization, labeled oligonucleotide, primary screen (AID 1185); conditions: Hoxa13:DNA binding, 15 min, higher = more signal, called active from +8 up or from −8 down
# [5] = blockers of DNA damage checkpoint Chk1 activation – imaging, HeLa, hydroxyurea, phospho-Chk1 antibody, percent positive cells, primary screen (AID 1186); conditions: hydroxyurea-induced phospho-Chk1 immunofluorescence imaging, higher = more signal
# [6] = blockers of DNA damage checkpoint Chk1 activation – imaging, HeLa, hydroxyurea, phospho-Chk1 nuclear intensity, primary screen (AID 1187); conditions: hydroxyurea-induced phospho-Chk1 immunofluorescence imaging, higher = more signal
# Chain of Homeobox protein Hox-A13 (Mus musculus) (Q62424 whole entry, looked up): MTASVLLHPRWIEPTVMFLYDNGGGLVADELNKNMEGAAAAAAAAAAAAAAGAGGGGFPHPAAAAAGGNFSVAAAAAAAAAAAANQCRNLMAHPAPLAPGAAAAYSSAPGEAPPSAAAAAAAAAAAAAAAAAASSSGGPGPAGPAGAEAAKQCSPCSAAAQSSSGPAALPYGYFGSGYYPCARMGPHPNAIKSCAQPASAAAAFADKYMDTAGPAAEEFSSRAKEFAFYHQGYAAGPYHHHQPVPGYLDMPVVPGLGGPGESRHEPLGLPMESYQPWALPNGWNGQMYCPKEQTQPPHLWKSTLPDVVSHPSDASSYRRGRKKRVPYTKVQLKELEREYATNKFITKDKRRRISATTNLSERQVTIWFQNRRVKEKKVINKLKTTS
SMILES,composite z-score [1],composite z-score [2],z-score [3],z-score [4],z-score [5],z-score [6]
CCOC(=O)C=Cc1ccccc1O,1.39 (inactive),0.322,-1.39,-0.772 (inactive),-0.312 (inactive),-0.678 (inactive)
Cc1ccc(C(C)CC(O)C2C=CC3C(=O)N(c4ccccc4)C(=O)C3N2Nc2ccc(C#N)cc2)o1 (stereo unspecified),0.662 (inactive),0.322,0.25,-3.75 (inactive),0.124 (inactive),0.222 (inactive)
CC1CC/C=C\[C@H]2OC34C=CCN(C(C)(C)C)C(=O)[C@H]3N(C(CO)C(C)C)C(=O)[C@@H]4C2C(=O)O1 (stereo partly specified),1.27 (inactive),-0.142,-0.459,-5.73 (inactive),0.015 (inactive),0.277 (inactive)
COC(=O)C1N=C(c2ccc(OCCCO)cc2)N(c2ccccc2)O1 (stereo unspecified),2.4 (inactive),0.864,0.704,-3.85 (inactive),-0.729 (inactive),-0.63 (inactive)
CO[C@H]1O[C@H](CO)[C@@H](OC(=O)c2ccc(Br)cc2)[C@@H]2OC(=O)[C@H](Cc3ccccc3)C/C=C/C[C@@H](Cc3ccccc3)C(=O)O[C@@H]12,-0.161 (inactive),0.629,-0.949,-5.27 (inactive),-0.708 (inactive),-1.06 (inactive)
COc1ccc([Si](C)(C)[C@H]2[C@H](CCO)O[C@@]3(C(=O)N(Cc4ccc(N5C(=O)c6ccccc6Oc6ccccc65)cc4)c4ccccc43)[C@@H]2C)cc1,-0.136 (inactive),0.0004,-1.67,-1.05 (inactive),-0.557 (inactive),-0.583 (inactive)
COCCOC(=O)N1C(=O)[C@@]2(c3cc(C#CCNC(N)=O)ccc31)[C@H](c1ccc(OCCO)cc1)N1[C@H](c3ccccc3)[C@H](c3ccccc3)OC(=O)[C@H]1[C@@H]2C(=O)NC[C@H](O)c1ccccc1,0.586 (inactive),0.644,-0.599,-1.94 (inactive),-0.3 (inactive),-0.102 (inactive)
C=C[C@@H](OC)[C@H](OC(=O)Nc1ccc(OC)cc1)c1ccc(OC)c(O)c1,2.2 (inactive),0.462,1.46,-2.54 (inactive),1.11 (inactive),1.39 (inactive)
O=C1C[C@@](C(=O)NCc2ccccc2)(c2ccc([N+](=O)[O-])cc2)[C@@H](c2ccc(CO)cc2I)N1CC12CC3CC(CC(C3)C1)C2,0.239 (inactive),0.692,-1.48,-2.19 (inactive),-0.114 (inactive),-0.147 (inactive)
Cc1ccc(S[C@]2(C(=O)NC(C)C)CC(=O)N(C(C)C)[C@@H]2c2ccc(CO)cc2I)cc1,0.317 (inactive),0.101,-2.02,-2.58 (inactive),0.0841 (inactive),0.925 (inactive)
C=CCC(OC(C)=O)[C@@H]1[C@@H](N(Cc2ccc(-c3cccc(C(F)(F)F)c3)o2)C(=O)c2cccc3ccccc23)c2cc(OCCCO)ccc2N1C(=O)Cc1ccc(OC)cc1 (stereo partly specified),0.309 (inactive),0.456,-2.43,-1.92 (inactive),-0.48 (inactive),0.0284 (inactive)
CN1C(=O)C2C(C1=O)C1C=C(CCCO)C2C(c2cccs2)N1Cc1cc2c(cc1Br)OCO2 (stereo unspecified),0.0841 (inactive),0.757,-0.654,-8.9 (active),0.214 (inactive),0.228 (inactive)
CC(C)C[C@@H]1NC(=O)[C@@H]2C[C@H](C(=O)NCCCCCC[N+](C)(C)C)[C@H](c3cccc(OCCO)c3)N2C1=O,0.753 (inactive),0.869,0.169,-5.12 (inactive),-0.282 (inactive),-0.178 (inactive)
CC(C)=CCCC(C)=CC(O)C1C=CC2C(=O)N(c3ccccc3)C(=O)C2N1Nc1ccccc1F (stereo unspecified),0.0917 (inactive),0.546,0.203,-3.38 (inactive),0.0156 (inactive),0.0908 (inactive)
CCCCCCCCCCC(O)C1C=CC2C(=O)N(c3ccccc3)C(=O)C2N1Nc1ccccc1F (stereo unspecified),1.69 (inactive),0.538,0.157,0.356 (inactive),-0.745 (inactive),-1.48 (inactive)
CCCCCN1CC=CC23O[C@@H]4/C=C\CCC(C)OC(=O)C4[C@H]2C(=O)N(CCCCCCO)[C@@H]3C1=O (stereo partly specified),0.185 (inactive),0.459,0.162,-4.71 (inactive),-0.0032 (inactive),0.453 (inactive)
O=C(N1CCOCC1)[C@@]1(CCS(=O)(=O)c2ccccc2)N=C(c2ccc(OCCCO)cc2)O[C@H]1c1ccccc1,1.79 (inactive),0.747,-1.39,-5.53 (inactive),0.0192 (inactive),0.249 (inactive)
O=C1O[C@H](c2ccccc2)[C@H](c2ccccc2)N2[C@H]1[C@@H](C(=O)Nc1nc3ccccc3s1)[C@]1(C(=O)Nc3ccc(C#CC4=CCCCC4)cc31)[C@H]2c1ccc(O)cc1,0.847 (inactive),0.541,-0.987,3.34 (inactive),-0.433 (inactive),-0.749 (inactive)
C=C(CCCC)C(=O)CC[C@H](OC(C)=O)c1ccc(OCCO)cc1,0.783 (inactive),0.227,-3.07,-6.07 (inactive),-0.427 (inactive),-0.523 (inactive)
COc1cc2c(cc1O)C(c1ccc(CN3CCCC3)cc1)N(C)CC2 (stereo unspecified),-0.389 (inactive),-0.819,-1.58,-2.85 (inactive),0.227 (inactive),0.129 (inactive)
C=C(/C(=C/C[C@@H](OC(=O)c1ccncc1)c1cccc(OCCO)c1)c1cnc2ccccc2c1)C(C)C,0.601 (inactive),0.602,-2.88,-4.48 (inactive),0.242 (inactive),0.258 (inactive)
C#C[C@@H](CC)O[Si](C#CCCCC#N)(C(C)C)C(C)C,1.09 (inactive),0.261,-0.574,-1.27 (inactive),0.33 (inactive),0.0685 (inactive)
CN(C)C(=O)[C@@]1(Cc2ccccc2)COC(c2ccc(OCCCO)cc2)=N1,0.205 (inactive),0.845,-0.627,-6.02 (inactive),-1.01 (inactive),-1.03 (inactive)
CCCNC(=O)[C@@]1(Sc2ccc(C)cc2)CC(=O)N(C2CCCCC2)[C@@H]1c1ccc(CO)cc1I,0.398 (inactive),0.372,-0.688,-4.72 (inactive),0.493 (inactive),0.252 (inactive)
O=C1C2C=CC(C(O)C=Cc3ccc([N+](=O)[O-])cc3)N(Nc3ccccc3)C2C(=O)N1c1ccccc1 (stereo unspecified),-0.375 (inactive),0.596,-0.054,-4.58 (inactive),-0.744 (inactive),-0.913 (inactive)
CC(C)C(CO)N1C(=O)[C@@H]2[C@H]3C(=O)OCC=C[C@H]3OC23C=CCN(C(C)(C)C)C(=O)[C@@H]13 (stereo partly specified),0.0887 (inactive),0.37,-0.217,-4.25 (inactive),0.337 (inactive),-0.418 (inactive)
